For some of these results: Potency and affinity values are given separately. The source made the active and inactive calls.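 How the source made its calls, unless noted: active means calcium signal rise above buffer-control mean plus 5 SD in both duplicates, and also a hit in the primary screen; inactive means the rest.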
Columns and labels:
[1] = test system: TRPC4 beta (transient receptor potential cation channel C4), mouse; experiment: TRPC4 cation channel opening, retest – cell-based, Fluo4 calcium, HEK293 TRPC4beta/mu-opioid, duplicates, 10 µM, confirmation (AID 2426;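 active means fluorescence ratio normalized to control raised more than 50% in primary screen plus both repeat runs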;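 on activation: percent rise of integrated ratio over buffer wells lacking compound which define 0%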); conditions: Fluo4 calcium fluorescence, at 10 µM; stronger effect = higher value
[2] = test system: transient receptor potential cation channel C4 beta (TRPC4), mouse; experiment: TRPC4 cation channel opening, second retest – cell-based, second round, Fluo4, HEK293 TRPC4beta/mu-opioid, 1 µM, confirmation (AID 2461;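 active means primary screen active and over 50% activation in each of two duplicate runs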;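 on activation: 0% = wells without test compound as baseline of integrated fluorescence ratio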); conditions: Fluo4 calcium fluorescence, at 1 µM; stronger effect = higher value
[3] = test system: TRPC4 (transient receptor potential cation channel C4 beta), mouse; experiment: potentiation of DAMGO EC20 TRPC4 response – cell-based, second round, Fluo-4, HEK293 TRPC4beta/mu-opioid, 1 µM, confirmation (AID 2554;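 active means primary screen hit whose fluorescence ratio, in both repeats, exceeds the weak agonist control mean by 3 SD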); conditions: DAMGO EC20, Fluo-4 calcium flux, at 1 µM; stronger effect = higher value
[4] = test system: TRPC4 beta (transient receptor potential cation channel C4), mouse; experiment: potentiation of DAMGO EC20 TRPC4 response – cell-based, Fluo-4, HEK293 TRPC4beta/mu-opioid, confirmation (AID 2555;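 active means primary screen hit whose calcium fluorescence ratio, in both repeats, exceeds the weak agonist control mean by 3 SD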); conditions: DAMGO EC20, Fluo-4 calcium flux, at 10 µM; stronger effect = higher value
[5] = target: Short transient receptor potential channel 4 (Mus musculus) (UniProt Q9QUQ5); experiment: blockers of DAMGO-evoked TRPC4 calcium flux – cell-based, Fluo4, HEK293 TRPC4beta/mu-opioid, confirmation (AID 2636;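 active means calcium signal cut by more than 3 SD below the full-agonist control yet still positive, in both repeats and the earlier primary screen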); conditions: at 10 µM; stronger effect = higher value
Chain of Short transient receptor potential channel 4 (Mus musculus) (Q9QUQ5 whole entry, looked up): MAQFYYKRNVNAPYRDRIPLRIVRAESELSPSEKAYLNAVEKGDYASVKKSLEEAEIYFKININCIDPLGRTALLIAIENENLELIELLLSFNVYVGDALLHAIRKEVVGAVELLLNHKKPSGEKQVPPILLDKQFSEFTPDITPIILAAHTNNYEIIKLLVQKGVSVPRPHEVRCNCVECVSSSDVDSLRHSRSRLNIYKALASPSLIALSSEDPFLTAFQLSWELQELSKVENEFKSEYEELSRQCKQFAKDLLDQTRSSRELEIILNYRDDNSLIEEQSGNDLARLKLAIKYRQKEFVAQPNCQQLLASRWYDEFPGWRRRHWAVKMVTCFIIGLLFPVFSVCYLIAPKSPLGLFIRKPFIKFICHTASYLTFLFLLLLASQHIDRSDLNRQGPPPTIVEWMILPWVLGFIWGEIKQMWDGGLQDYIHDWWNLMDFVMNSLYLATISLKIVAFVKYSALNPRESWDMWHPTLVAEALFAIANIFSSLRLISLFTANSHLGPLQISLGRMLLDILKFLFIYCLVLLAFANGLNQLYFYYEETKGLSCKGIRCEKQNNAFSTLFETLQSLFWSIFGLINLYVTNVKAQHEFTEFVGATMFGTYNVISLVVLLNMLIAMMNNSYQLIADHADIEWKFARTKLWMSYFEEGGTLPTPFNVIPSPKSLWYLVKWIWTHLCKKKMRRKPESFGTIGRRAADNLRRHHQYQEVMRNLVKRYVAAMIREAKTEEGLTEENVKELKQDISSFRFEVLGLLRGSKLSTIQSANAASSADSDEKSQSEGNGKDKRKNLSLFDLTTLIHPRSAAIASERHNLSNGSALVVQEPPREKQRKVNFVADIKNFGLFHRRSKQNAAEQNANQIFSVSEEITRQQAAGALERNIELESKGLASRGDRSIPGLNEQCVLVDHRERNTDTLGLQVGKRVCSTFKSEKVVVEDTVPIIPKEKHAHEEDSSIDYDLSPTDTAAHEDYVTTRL

[6] = target: Short transient receptor potential channel 4 (Mus musculus) (UniProt Q9QUQ5); experiment: blockers of DAMGO-evoked TRPC4 calcium flux – cell-based, second round, Fluo4, HEK293 TRPC4beta/mu-opioid, 1 µM, confirmation (AID 2637;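 active means calcium signal ratio cut to more than 3 SD under the fully stimulated control mean yet still positive, in both repeats and the primary screen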;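 on inhibition: percent of integrated ratio relative to wells lacking test compound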); conditions: at 1 µM; stronger effect = higher value
[7] = target: Short transient receptor potential channel 4 (Mus musculus) (UniProt Q9QUQ5); experiment: potentiation of DAMGO-evoked TRPC4 calcium signal – cell-based, HEK293 TRPC4/mu-opioid, Fluo-4 calcium, EC20 DAMGO, dose response (AID 434941;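 active means earlier screen potentiator hit that boosts the TRPC4 ion channel at some dose, with a dose response; inactive means no potentiation, no dose response, or not a prior hit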;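 further: calcium entry triggered by an EC20 dose of DAMGO at the co-expressed mu-opioid receptor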)
[8] = target: Short transient receptor potential channel 4 (Mus musculus) (UniProt Q9QUQ5); experiment: block of DAMGO-driven TRPC4 calcium entry – cell-based, HEK293 TRPC4/mu-opioid, Fluo-4 calcium, dose response (AID 434942;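 active means primary screen inhibitor hit that blocks the TRPC4 channel at some tested dose, yielding a dose curve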)
[9] = target: Short transient receptor potential channel 6 (Mus musculus) (UniProt Q61143); experiment: TRPC6 blockade by TRPC4 inhibitor hits – cell-based, HEK293, membrane potential dye, duplicate, selectivity assay for TRPC4 inhibitor project, confirmation (AID 434948;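 active means active in primary screen and both duplicates, each dropping signal beyond three positive-control SD with fluorescence still positive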); conditions: HEK293 TRPC6, membrane potential dye fluorescence, at 10 µM; inhibition: stronger effect = higher value, stimulated with maximal-effect acetylcholine unless noted; outcome: stimulated with maximal-effect acetylcholine unless noted
Chain of Short transient receptor potential channel 6 (Mus musculus) (Q61143 whole entry, looked up): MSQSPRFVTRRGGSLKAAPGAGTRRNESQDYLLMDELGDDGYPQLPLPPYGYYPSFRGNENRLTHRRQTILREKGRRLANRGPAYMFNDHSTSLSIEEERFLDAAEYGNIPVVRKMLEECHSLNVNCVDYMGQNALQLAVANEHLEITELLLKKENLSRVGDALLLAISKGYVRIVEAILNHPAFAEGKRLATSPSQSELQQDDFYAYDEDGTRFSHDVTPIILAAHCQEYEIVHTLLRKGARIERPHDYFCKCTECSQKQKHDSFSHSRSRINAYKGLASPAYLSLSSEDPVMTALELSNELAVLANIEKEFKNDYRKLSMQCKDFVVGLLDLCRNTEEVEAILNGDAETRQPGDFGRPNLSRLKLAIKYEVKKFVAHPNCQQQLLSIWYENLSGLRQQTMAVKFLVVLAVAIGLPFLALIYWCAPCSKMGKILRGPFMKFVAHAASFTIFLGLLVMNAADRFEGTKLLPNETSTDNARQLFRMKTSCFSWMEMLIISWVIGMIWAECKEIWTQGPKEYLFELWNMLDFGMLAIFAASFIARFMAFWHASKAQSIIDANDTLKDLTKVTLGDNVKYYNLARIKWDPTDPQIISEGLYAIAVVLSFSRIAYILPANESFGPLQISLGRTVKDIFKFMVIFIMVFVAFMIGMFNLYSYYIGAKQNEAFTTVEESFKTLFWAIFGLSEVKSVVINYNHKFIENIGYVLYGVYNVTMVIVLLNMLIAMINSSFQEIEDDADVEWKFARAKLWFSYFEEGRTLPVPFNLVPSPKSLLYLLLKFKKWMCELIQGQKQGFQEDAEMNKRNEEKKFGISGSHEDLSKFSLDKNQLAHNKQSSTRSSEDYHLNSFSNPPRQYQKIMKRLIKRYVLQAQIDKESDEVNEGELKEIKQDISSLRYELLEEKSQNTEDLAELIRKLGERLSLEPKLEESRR

[10] = target: Short transient receptor potential channel 6 (Mus musculus) (UniProt Q61143); experiment: TRPC6 opening by TRPC4 activator hits – cell-based, HEK293, membrane potential dye, duplicate, selectivity assay for TRPC4 activator project, confirmation (AID 434950;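 active means membrane potential signal rise above negative control mean plus 3 SD in both duplicates, also active in the earlier TRPC4 screen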;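 on activation: 0% = buffer only wells and 100% = acetylcholine maximal-effect wells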); conditions: HEK293 TRPC6, membrane potential fluorescence, at 10 µM; activation: stronger effect = higher value; outcome: activation
[11] = target: Short transient receptor potential channel 6 (Mus musculus) (UniProt Q61143); experiment: positive modulators of mouse TRPC6 channel – HEK293 cells, membrane potential dye, duplicate, selectivity assay for TRPC4 potentiator project, confirmation (AID 434952;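 active means compound raising the membrane signal above positive-control mean plus 3 SD in both repeats, and a primary screen hit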); conditions: HEK293 TRPC6, membrane potential dye fluorescence, at 10 µM; maximal acetylcholine added after compound unless noted
[12] = target: Short transient receptor potential channel 4 (Mus musculus) (UniProt Q9QUQ5); experiment: calcium flux activators in TRPC4/5HT1a cells, counter-screen for TRPC4 activator project, cell-based, second counter screen, HEK293 TRPC4/5HT1a, Fluo-4 (AID 434977); conditions: Fluo-4 calcium flux, at 10 µM; stronger effect = higher value;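 on activation: plate controls were assay buffer for no effect and maximal serotonin response for full effect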
[13] = serotonin-gated TRPC4 signal block – cell-based, second counter screen, HEK293 TRPC4/5HT1a, Fluo-4, counter-screen for TRPC4 inhibitor project, confirmation (AID 434978;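 active means primary screen active whose calcium signal fell more than 3 SD beyond the full-serotonin control mean in both duplicate plates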;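 further: serotonin given first at submaximal then at maximal dose after compound preincubation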); conditions: Fluo-4 calcium flux, at 10 µM; inhibition: stronger effect = higher value, serotonin added to trigger calcium flux unless noted; outcome: serotonin added to trigger calcium flux unless noted
[14] = test system: TRPC4 (mouse), co-expressed with 5HT1a in HEK293; experiment: enhancement of serotonin-evoked TRPC4 response – cell-based, second counter screen, HEK293 TRPC4/5HT1a, Fluo-4, counter-screen for TRPC4 potentiator project, confirmation (AID 434979;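 active means signal rise over 3 SD above mean of control wells given weak agonist, in both repeats and first screen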); conditions: Fluo-4 calcium flux, at 10 µM; outcome: serotonin added at its EC20 dose unless noted; potentiation: stronger effect = higher value, serotonin added at its EC20 dose unless noted
[15] = nonspecific calcium rise without TRPC4 – cell-based, HEK293 mu-opioid receptor line, counter-screen for TRPC4 activator project, confirmation (AID 449723;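 active means hit in primary screen, with calcium signal over 5 SD above buffer well mean in both duplicates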;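 further: counter screen cells carry the mu-opioid receptor alone and lack TRPC4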); conditions: HEK293 mu-opioid cells, Fluo-4 calcium fluorescence, at 10 µM; stronger effect = higher value
[16] = nonspecific potentiation of DAMGO calcium response – cell-based, HEK293 mu-opioid receptor line, counter-screen for TRPC4 allosteric potentiator project, confirmation (AID 449724;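 active means calcium signal rise more than 3 SD above the low-dose agonist control mean, in both duplicate plates and the primary screen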); conditions: HEK293 mu-opioid receptor cells, Fluo-4 calcium flux, at 10 µM; compound added before EC20 DAMGO stimulus unless noted
[17] = nonspecific flux increase, KCNQ1-free cells – parental CHO cells, counter-screen for KCNQ1 potentiator project (AID 493006;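 active means duplicate-averaged activation above buffer control mean plus 5 SD of those controls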); conditions: parental CHO-K1 cells, FluxOR thallium flux, at 10 µM; stronger effect = higher value
[18] = target: Potassium voltage-gated channel subfamily KQT member 1 (Homo sapiens) (UniProt P51787); experiment: enhancement of KCNQ1 channel thallium flux – FluxOR thallium flux, CHO cells, duplicates, confirmation (AID 493007;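 active means potentiation averaged over duplicate wells exceeding buffer-only control mean by more than 3 SD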;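 further: cells depolarized by a potassium plus thallium sulfate stimulus after compound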); conditions: KCNQ1 cell line, FluxOR thallium flux fluorescence, at 10 µM; stronger effect = higher value, % of reference activator effect, buffer zero
Chain of Potassium voltage-gated channel subfamily KQT member 1 (Homo sapiens) (P51787 whole entry, looked up): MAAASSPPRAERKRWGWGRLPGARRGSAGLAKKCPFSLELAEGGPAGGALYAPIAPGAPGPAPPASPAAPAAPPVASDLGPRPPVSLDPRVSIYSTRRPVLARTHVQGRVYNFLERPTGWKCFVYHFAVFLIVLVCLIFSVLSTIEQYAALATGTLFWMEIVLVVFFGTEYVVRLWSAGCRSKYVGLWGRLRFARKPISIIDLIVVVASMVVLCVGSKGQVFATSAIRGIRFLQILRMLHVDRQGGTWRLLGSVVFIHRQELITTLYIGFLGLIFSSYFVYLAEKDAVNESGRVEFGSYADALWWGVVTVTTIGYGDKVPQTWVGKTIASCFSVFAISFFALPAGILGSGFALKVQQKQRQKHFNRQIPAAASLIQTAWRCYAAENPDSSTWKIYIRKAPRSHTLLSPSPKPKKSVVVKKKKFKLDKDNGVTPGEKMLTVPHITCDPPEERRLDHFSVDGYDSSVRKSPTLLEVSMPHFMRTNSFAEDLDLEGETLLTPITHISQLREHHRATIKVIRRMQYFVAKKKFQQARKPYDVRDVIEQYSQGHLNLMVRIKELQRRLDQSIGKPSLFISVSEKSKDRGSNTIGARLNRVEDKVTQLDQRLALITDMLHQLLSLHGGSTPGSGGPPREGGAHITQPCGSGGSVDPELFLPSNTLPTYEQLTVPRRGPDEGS

[19] = target: Potassium voltage-gated channel subfamily KQT member 2 (Rattus norvegicus) (UniProt O88943); experiment: KCNQ2 thallium flux enhancement – KCNQ2-CHO-K1 cells, selectivity assay for KCNQ1 potentiator project (AID 493009;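 active means mean duplicate potentiation above the buffer control mean plus 5 SD of buffer wells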;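 further: assay conditions were tuned for KCNQ1 rather than KCNQ2 modulators; signal is max minus min fluorescence divided by baseline after thallium stimulus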); conditions: FluxOR thallium flux fluorescence, at 10 µM; stronger effect = higher value, scaled: buffer 0, activator control 100
Chain of Potassium voltage-gated channel subfamily KQT member 2 (Rattus norvegicus) (O88943 whole entry, looked up): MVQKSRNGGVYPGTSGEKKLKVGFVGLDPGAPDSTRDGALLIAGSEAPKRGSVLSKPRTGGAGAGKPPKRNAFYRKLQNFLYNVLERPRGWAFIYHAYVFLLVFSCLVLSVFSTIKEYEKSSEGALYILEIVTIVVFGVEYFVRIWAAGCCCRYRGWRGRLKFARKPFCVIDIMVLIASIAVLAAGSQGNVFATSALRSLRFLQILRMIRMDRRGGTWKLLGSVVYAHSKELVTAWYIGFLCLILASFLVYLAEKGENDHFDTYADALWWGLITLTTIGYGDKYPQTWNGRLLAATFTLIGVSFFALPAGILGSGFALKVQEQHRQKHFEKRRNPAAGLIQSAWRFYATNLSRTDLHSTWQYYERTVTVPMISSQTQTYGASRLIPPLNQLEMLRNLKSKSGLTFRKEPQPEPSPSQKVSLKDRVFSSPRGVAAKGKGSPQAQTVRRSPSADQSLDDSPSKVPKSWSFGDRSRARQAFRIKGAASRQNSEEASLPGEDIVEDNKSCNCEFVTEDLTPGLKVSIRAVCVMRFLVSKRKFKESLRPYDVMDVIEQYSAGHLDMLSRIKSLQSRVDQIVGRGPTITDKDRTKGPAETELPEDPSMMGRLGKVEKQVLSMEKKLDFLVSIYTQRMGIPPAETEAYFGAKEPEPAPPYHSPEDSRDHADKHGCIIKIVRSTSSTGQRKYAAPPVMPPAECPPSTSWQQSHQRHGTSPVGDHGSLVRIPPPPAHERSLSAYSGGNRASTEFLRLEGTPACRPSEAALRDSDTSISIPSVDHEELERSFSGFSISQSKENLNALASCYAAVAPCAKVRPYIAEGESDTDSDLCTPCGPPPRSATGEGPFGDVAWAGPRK

CCOC(=O)C1(CCc2ccccc2)CCN(Cc2csc(C(C)=O)c2)CC1
inactive: outcome [1] | outcome [2] | outcome [3] | outcome [4] | outcome [5] | outcome [6] | outcome [7] | outcome [8] | outcome [9] | outcome [11] | outcome [12] | outcome [13] | outcome [14] | outcome [15] | outcome [16]
active: activation [10] 57.5%

COc1ccc(C2NCCc3[nH]cnc32)cc1 (centres undefined)
inactive: outcome [3] | outcome [4] | outcome [5] | outcome [6] | outcome [7] | outcome [8] | outcome [9] | outcome [10] | outcome [11] | outcome [13] | outcome [14] | outcome [15] | outcome [16]
active: activation [1] 220% | activation [2] 68% | activation [12] 49.5%

O=[N+]([O-])c1cc2c(cc1CNCCc1ccc3c(c1)OCO3)OCO2
active: activation [1] 62% | inhibition [5] 91% | inhibition [6] 39%
inactive: outcome [2] | outcome [3] | outcome [4] | outcome [7] | outcome [9] inactive [setting not given] | outcome [10] | outcome [11] inactive [setting not given] | outcome [12] | outcome [13] inactive [setting not given] | outcome [14] inactive [setting not given] | outcome [15] | outcome [16] inactive [setting not given]

CCOc1cc(CNCCc2c[nH]c3ccccc23)cc(Cl)c1OC
active: activation [1] 129% | activation [12] 65.6%
inactive: outcome [2] | outcome [3] | outcome [4] | outcome [5] | outcome [6] | outcome [7] | outcome [8] | outcome [9] | outcome [10] | outcome [11] | outcome [13] | outcome [14] | outcome [15] | outcome [16]

COc1cc2c3cc1Oc1cc(ccc1O)C[C@@H]1c4c(cc(OC)c(O)c4Oc4ccc(cc4)C[C@H]3N(C)CC2)CCN1C
inactive: outcome [2] | outcome [3] | outcome [4] | outcome [5] | outcome [6] | outcome [7] | outcome [8] | outcome [9] | outcome [11] | outcome [12] | outcome [13] | outcome [14] | outcome [15] | outcome [16]
active: activation [1] 69% | activation [10] 26%

COc1ccc(C(CNC(=O)c2ccc3c(c2)CCC3)N(C)C)cc1 (centres undefined)
inactive: outcome [3] | outcome [4] | outcome [5] | outcome [6] | outcome [7] | outcome [8] | outcome [9] | outcome [11] | outcome [12] | outcome [13] | outcome [14] | outcome [16]
active: activation [1] 237% | activation [2] 142% | activation [10] 76.5% | activation [15] 12.1%

Cn1cc[n+](C)c1P(=S)(c1ccccc1)c1ccccc1
inactive: outcome [1] | outcome [2] | outcome [3] | outcome [4] | outcome [5] | outcome [6] | outcome [7] | outcome [8] | outcome [9] | outcome [10] | outcome [11] | outcome [12] | outcome [13] | outcome [14] | outcome [15] | outcome [16]

C[C@H]1OC[C@@H](C[N+](C)(C)C)O1
inactive: outcome [3] | outcome [4] | outcome [5] | outcome [6] | outcome [7] | outcome [8] | outcome [9] | outcome [11] | outcome [13] | outcome [14] | outcome [16]
active: activation [1] 152% | activation [2] 99% | activation [10] 96% | activation [12] 85% | activation [15] 87.7%

COC(=O)C1=CCCN(C)C1
inactive: outcome [2] | outcome [3] | outcome [4] | outcome [5] | outcome [6] | outcome [7] | outcome [8] | outcome [9] | outcome [11] | outcome [13] | outcome [14] | outcome [16]
active: activation [1] 96% | activation [10] 70% | activation [12] 43.8% | activation [15] 19.7%

CCOC(=O)C1(CCc2ccccc2)CCN(Cc2ccc(NC(C)=O)cc2)CC1
active: activation [1] 83% | activation [2] 90% | activation [10] 41.5%
inactive: outcome [3] | outcome [4] | outcome [5] | outcome [6] | outcome [7] | outcome [8] | outcome [9] | outcome [11] | outcome [12] | outcome [13] | outcome [14] | outcome [15] | outcome [16]

COc1ccc(C(CNC(=O)CCc2ccsc2)N(C)C)cc1 (centres undefined)
active: activation [1] 67% | activation [2] 129% | activation [10] 45.5%
inactive: outcome [3] | outcome [4] | outcome [5] | outcome [6] | outcome [7] | outcome [8] | outcome [9] | outcome [11] | outcome [12] | outcome [13] | outcome [14] | outcome [15] | outcome [16]

COc1ccccc1CC(=O)N1CCN(CCc2ccccc2)CC1
active: activation [1] 79% | activation [10] 48.5% | activation [12] 13.4%
inactive: outcome [2] | outcome [3] | outcome [4] | outcome [5] | outcome [6] | outcome [7] | outcome [8] | outcome [9] | outcome [11] | outcome [13] | outcome [14] | outcome [15] | outcome [16]

O=C(c1ccc(-c2ccccc2)cc1)C1CCCN(Cc2ccn[nH]2)C1 (centres undefined)
inactive: outcome [17] | outcome [18] | outcome [19]

CCC(=O)OC1(c2cccc(C)c2)CC(C)N(C)CC1C (centres undefined)
inactive: outcome [2] | outcome [3] | outcome [4] | outcome [5] | outcome [6] | outcome [7] | outcome [8] | outcome [9] inactive [setting not given] | outcome [11] inactive [setting not given] | outcome [12] | outcome [13] inactive [setting not given] | outcome [14] inactive [setting not given] | outcome [15] | outcome [16] inactive [setting not given]
active: activation [1] 79% | activation [10] 74.5%

O=C(O)c1cccc2c1NC(c1cccc([N+](=O)[O-])c1)C1CC(Sc3ccccc3[N+](=O)[O-])C(Cl)C21 (centres undefined)
inactive: outcome [17] | outcome [18] | outcome [19]

CCC(=O)C(CCN1CCOCC1)(c1ccccc1)c1ccccc1
active: activation [1] 289% | activation [2] 164% | activation [10] 69% | activation [12] 5.98%
inactive: outcome [3] | outcome [4] | outcome [5] | outcome [6] | outcome [7] | outcome [8] | outcome [9] inactive [setting not given] | outcome [11] inactive [setting not given] | outcome [13] inactive [setting not given] | outcome [14] inactive [setting not given] | outcome [15] | outcome [16] inactive [setting not given]

Reference: PubChem BioAssay
